# Bioassay records from PubChem.
# Cycloheximide cs – affects cycloheximide protein synthesis inhibition readout, counter-screen. 300,000 compounds, 12% hits. cell reporter, cycloheximide protein synthesis inhibition counterscreen. max response, %; in the data active = max response mostly above about 13%, no sharp cut-off; inactive = mostly below about 14%; also: read at 38.3 µM for the half of the compounds with a filed dose; 0% is about no effect
# LmPK inh – inhibitors of Leishmania mexicana pyruvate kinase; Q27686; purified LmPK, Kinase-Glo ATP luminescence, 1 h; Potency, µM (doses to about 57.5 µM), for inactives: at the highest dose activity change, negative = inhibition, most hits filed as inhibitors; 290,000 compounds, 0.37% hits; also: potency is read from the fitted curve at half-maximal effect; % is scaled to controls: 0 for no effect and ±100 for the full control effect
#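 Purified LmPK (0.1 nM) with 0.5 mM PEP and 0.1 mM ADP in imidazole buffer pH 7.2 with MgCl2/KCl, 1 h at room temperature. ATP formed was read by luciferase luminescence and normalized to no-enzyme and uninhibited controls.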
# Tb PYK inh – blocks Trypanosoma brucei pyruvate kinase; Q57TT1; TbPYK enzyme, Kinase-Glo Plus ATP luminescence, 45 min; Potency, µM (top dose mostly 76.8 µM), without a hit: top-dose activity, negative = inhibition, actives largely listed as inhibitors; 410,000 compounds, 0.12% hits; AID 624173; also: potency is read from the fitted curve at half-maximal effect; % is scaled to controls: 0 for no effect and ±100 for the full control effect; nearly all actives have a fitted effect of over 50% in size
#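 Readout: single end-point luminescence (Kinase-Glo Plus, 10 min). Reaction conditions were TbPYK/substrate plus 130 uM ADP, 45 min at RT, pH 7.2 TEA buffer. No-enzyme wells served as controls, and data were normalized before concentration-response fitting.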
# Sm TGR inh – inhibitors of Schistosoma mansoni thioredoxin glutathione reductase; Q962Y6; purified TGR, DTNB reduction, TNB absorbance 405 nm; Potency, µM (series often up to 114 µM), for inactives: at the highest dose activity change, negative = inhibition, actives largely listed as inhibitors; 360,000 compounds, 3% hits; AID 485364; also: potency is read from the fitted curve at half-maximal effect; % is scaled to controls: 0 for no effect and ±100 for the full control effect; nearly all actives have a fitted effect of over 60% in size
#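 Kinetic colorimetric format: TGR-catalysed, NADPH-driven DTNB reduction monitored via TNB absorbance. Enzyme dispensed at 20 nM; compound exposure 15 min at room temperature before reaction start.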
# FBPA Giardia inh – inhibitors of Giardia lamblia fructose-1,6-bisphosphate aldolase; 290,000 compounds, 0.71% hits; Potency, µM (series often up to 59.6 µM), for the others: at the top dose activity, negative = inhibition, most hits filed as inhibitors; purified Giardia FBPA; also: potency is read from the fitted curve at half-maximal effect; % is scaled to controls: 0 for no effect and ±100 for the full control effect; nearly all actives have a fitted effect of over 55% in size
# Target sequence (A8B2U2 whole entry, looked up): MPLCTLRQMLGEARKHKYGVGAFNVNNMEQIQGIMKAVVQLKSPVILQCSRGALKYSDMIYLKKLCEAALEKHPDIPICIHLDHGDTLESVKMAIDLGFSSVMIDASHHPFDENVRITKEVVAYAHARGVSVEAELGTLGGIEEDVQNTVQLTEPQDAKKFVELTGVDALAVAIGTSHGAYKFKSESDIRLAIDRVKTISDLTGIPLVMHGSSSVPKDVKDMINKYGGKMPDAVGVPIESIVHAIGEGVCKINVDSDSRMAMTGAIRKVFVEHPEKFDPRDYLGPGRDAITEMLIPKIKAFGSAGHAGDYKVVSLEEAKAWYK
#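 Giardia FBPA (40 nM reagent) was preincubated 10 min at RT with compound (up to 57.5 uM final), then substrate plus GAPDH/TPI/NAD/arsenate coupling system with diaphorase/resazurin was added; resorufin fluorescence (525/598 nm) was read after 20 min.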
# Shiga inhibitor – inhibitors of Shiga toxin in Vero cells; Vero cells, Shiga toxin protein synthesis inhibition reporter; inhibition, % at 38.7 µM; 290,000 compounds, 9.2% hits; AID 2315; in the data active = inhibition mostly above about 28%, no sharp cut-off; inactive = mostly below about 43%; also: 0% is about no effect
# Numbers without * were called inactive; ? = inconclusive; . = not tested or not shown; [ ] = another dose, or the depositor's remark. The entries come from a sample that favours hits as a whole. Unless noted, calls follow the shape of the dose curve; as a rule, active = well fitted curve in the direction sought with a large enough effect; inconclusive = small, poorly fitted or top-dose-only effect, or another doubt; inactive = no such curve, though single readings can be large; an effect the other way counts as inactive or inconclusive.
SMILES,Cycloheximide cs,LmPK inh,Tb PYK inh,Sm TGR inh,FBPA Giardia inh,Shiga inhibitor
CCCNC(=O)OC[C@@H]1O[C@H](CCO/N=C\c2ccc(C(=O)N3[C@H](c4ccc(C)cc4)[C@@H](C)CC[C@H]3C(=O)OC)cc2)C=C[C@@H]1Oc1ccc(OC)cc1,.,.,.,.,3.9%[12.9 µM],.
CC(=O)N1c2ccccc2[C@@H](C)[C@@H]1C,.,.,-9.0%,-1.7%,.,.
COc1ccc(CCNC(=O)CSc2n[nH]c(N)n2)cc1OC,-2.4,9.1%,0.6%,1.0%,-5.2%,-8.3
COc1ccccc1NC(=O)/C=C/c1ccc2c(c1)OCO2,31.0*,-5.0%,-4.3%,2.7%,-28.3%,85.4*
CC(C)CC(NC(=O)C1CCC(C)CC1)C(=O)Nc1ccccc1F (configuration not stated),6.9,2.1%,1.5%,-3.4%,9.3%,12.0
COc1ccc2[nH]c3c(NCCN(C(C)C)C(C)C)ncnc3c2c1,-4.6,6.1%,-3.3%,0.1%,-0.6%,-6.1
Cc1nc2scc(-c3cccs3)c2c(=O)[nH]1,-2.5,0.0%,-3.8%,-4.5%,4.1%,2.4
Cc1ccc(-c2nc(N/N=C/c3ccncc3)c3ccccc3n2)cc1,54.7*,-15.9%,-13.7%,2.4%,16.9%,75.9*
COc1ccc(Br)c(C(=O)Nc2nc3ccccc3[nH]2)c1,53.7*,0.0%,0.5%,-32.9%,?,68.5*
CCC(=O)N1CCc2cc(S(=O)(=O)NCCC(=O)Nc3ccc(CC)cc3)ccc21,.,.,1.9%,-3.8%,.,.
COCCCn1nnnc1SCC(=O)N1CCCC1,-3.6,-6.6%,2.2%,-17.0%,1.8%,-28.1
ClC1=C(Cl)C(Cl)(C2(Cl)C(Cl)=C(Cl)C(Cl)=C2Cl)C(Cl)=C1Cl,-15.5,.,.,.,?,-20.8
Cc1noc(C)c1-c1ccc2ncnc(NCc3ccco3)c2c1,2.9,.,.,.,1.0%,-4.8
COc1cc(N/N=C/c2ccccc2O)ncn1,28.3*,-15.1%,-6.9%,-0.3%,-9.8%,33.2*
FC(F)(F)c1cccc(N2CCN(c3nnnn3-c3ccccc3)CC2)c1,-2.7,-3.5%,-1.9%,-6.2%,4.0%,-2.6
Cc1ccc(N2C(=O)C(Cl)=C(N3CCCCCC3)C2=O)cc1,26.8*,0.2%,0.7%,0.5%,-0.7%,44.1
Fc1cccc(Cl)c1CSc1ccc(-c2cccnc2)nn1,35.5*,1.1%,3.0%,-2.1%,-6.6%,143.3*
COCC(=O)N(Cc1cc2ccccc2[nH]c1=O)c1ccc(OC)cc1,-2.5,1.7%,-4.4%,-15.3%,5.6%,-7.1
CCn1nnnc1SCC(=O)Nc1nc(C)c(C)s1,28.9*,-1.4%,-1.9%,-20.0%,-5.8%,43.6*
O=C(c1nc2ccccc2s1)N1CCSCC1,29.2*,-13.0%,-0.2%,0.3%,4.1%,134.7*
COc1ccc(CNC(=O)C(=O)NCC(c2ccco2)S(=O)(=O)c2ccc(C)cc2)cc1 (configuration not stated),.,.,-4.0%,-28.9%,.,.
CCOC(=O)CSc1nc(-c2ccncc2)ccc1C#N,37.4*,-2.7%,-2.8%,12.6%,-0.1%,86.6*
CCOc1ccc(NC(=O)c2cccc(OC(=S)N3CCOCC3)c2)cc1,11.3*,1.5%,2.5%,-6.6%,0.8%,4.5
COc1ccc2nc(N3CCCC3)[nH]c2c1,18.6*,-6.8%,-10.9%,9.5%,-21.4%,29.1
CC1(C)CC(=O)C=C(NNC(=O)c2ccccc2O)C1,-1.8,-23.6%,-5.9%,-10.3%,.,-15.6
SMILES,Cycloheximide cs,LmPK inh,Tb PYK inh,Sm TGR inh,FBPA Giardia inh,Shiga inhibitor
S=c1[nH]nc(-c2cccs2)n1C1CCCCC1,-1.6,3.55µM*,7.08µM*,15.1%,?,-10.2
C/C(Cn1nnc([N+](=O)[O-])n1)=N\NC(=O)c1ccc(Cl)c(Cl)c1,-1.3,0.0%,1.5%,-13.8%,?,-16.8
Cc1ccc(C(=O)CSc2nc(-c3ccccc3)nc3c2CCCC3)cc1C,.,.,-9.2%,0.4%,.,.
Cc1ccc(NC(=O)CN(C)S(=O)(=O)c2cnc[nH]2)c(C)c1,14.7,0.4%,-7.8%,11.2%,-0.5%,2.8
CCc1c(C(=O)NNC(=S)NCCc2ccccc2)csc1C,11.8*,7.1%,-5.7%,-11.8%,0.4%,14.4
O=C(O)CCC(C(=O)O)N1C(=O)C2C3CCC(C3)C2C1=O (configuration not stated),.,.,4.8%,.,.,.
CC(=O)NNC(=S)NCCc1ccccc1,5.2,4.2%,-1.1%,10.2%,2.7%,4.7
COc1ccc(Cl)cc1C(=O)Nc1nc2ccccc2[nH]1,-1.2,2.9%,-1.8%,-0.7%,-11.8%,3.8
CC(C)Nc1nc(NC(C)C)nc(SCCOC(=O)Nc2ccc(Cl)cc2Cl)n1,21.5*,-1.0%,3.7%,8.8%,-0.2%,-5.7
COc1ccccc1C1C2C(=O)N(c3ccccc3)C(=O)C2ON1c1ccccc1 (configuration not stated),3.0,7.7%,4.8%,-2.3%,-6.8%,-18.5
COc1cc(/C=C2\C(=O)N(CCC#N)N=C2C)ccc1OCC(=O)Nc1ccccc1,62.9*,0.7%,?,3.5%,2.1%,65.7*
O=C1C(Cl)=C(N2CCOCC2)C(=O)N1c1ccccc1F,3.3,2.8%,10.2%,39.8µM*,7.6%,.
Cc1cc(C)c(NC(=O)Cn2c(=O)n(CCC(=O)NCc3ccc4c(c3)OCO4)c(=O)c3ccccc32)c(C)c1,.,.,6.3%,0.8%,.,.
COc1ccccc1C(=O)NCCc1nc2ccccc2[nH]1,-3.0,0.2%,4.5%,0.0%,0.5%,-5.9
O=C(Nc1nc2ccccc2s1)c1cnccn1,31.5*,10µM*,-16.3%,-5.7%,5.9%,53.2*
O=C(NCc1ccco1)/C(=C/C=C/c1ccccc1)NC(=O)c1ccco1,3.1,0.6%,-0.5%,25.1µM*,-6.0%,4.6
Nc1cnc(Nc2ccc(Br)cc2)nc1N,27.5*,-3.3%,-2.8%,2.4%,1.3%,57.8*
O=C(COc1ccc2ccccc2c1Br)NCc1ccccn1,23.2*,1.0%,2.5%,-7.6%,-1.0%,57.4*
NC(=O)N/N=C/c1cn(-c2ccccc2)nc1-c1ccccc1,30.7*,2.5%,-4.1%,2.0%,-14.4%,59.9*
COc1ccc(-c2ccc(SCC(=O)NC3CCCCC3)nn2)cc1,8.9,-3.7%,-7.4%,4.0%,-6.7%,47.4
CC(=O)Nc1nc(-c2ccc3c(c2)CC(C)N3C(=O)C2CC2)c(C)s1 (configuration not stated),19.9*,0.7%,-11.6%,-22.7%,-19.8%,65.3*
